This passage reports outcome and AC50 results from PubChem BioAssay (EPA / NIEHS).

Records with an inconclusive call do not appear. Calls of active or inactive are those of the source. The calls were made as follows, unless noted: active = hit-call score of the fitted dose curve at least 0.9, where 1 is the maximum; inactive = score below 0.9.

Test [1] deals with human Retinoid X Receptor beta (RXRb), RXRB (gene 6257) (UniProt P28702). In words: ATG_RXRb_TRANS: Attagene TRANS-FACTORIAL HepG2 Assay for human Retinoid X Receptor beta (RXRb) (AID 2283013; active = hit-call score of the fitted dose curve at least 0.9, where 1 is the maximum). In short, it runs like this: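 Transfect HepG2 with GAL4-UAS multi-reporter constructs (chimeric NR-Gal4, TRANS format); dose compound 24 h; isolate RNA, RT-PCR, FAM primer extension, HpaI digest; quantify by capillary electrophoresis; positive direction vs DMSO.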
Chain of human Retinoid X Receptor beta (RXRb), RXRB (gene 6257) (P28702 whole entry, looked up, the tested form may be a part): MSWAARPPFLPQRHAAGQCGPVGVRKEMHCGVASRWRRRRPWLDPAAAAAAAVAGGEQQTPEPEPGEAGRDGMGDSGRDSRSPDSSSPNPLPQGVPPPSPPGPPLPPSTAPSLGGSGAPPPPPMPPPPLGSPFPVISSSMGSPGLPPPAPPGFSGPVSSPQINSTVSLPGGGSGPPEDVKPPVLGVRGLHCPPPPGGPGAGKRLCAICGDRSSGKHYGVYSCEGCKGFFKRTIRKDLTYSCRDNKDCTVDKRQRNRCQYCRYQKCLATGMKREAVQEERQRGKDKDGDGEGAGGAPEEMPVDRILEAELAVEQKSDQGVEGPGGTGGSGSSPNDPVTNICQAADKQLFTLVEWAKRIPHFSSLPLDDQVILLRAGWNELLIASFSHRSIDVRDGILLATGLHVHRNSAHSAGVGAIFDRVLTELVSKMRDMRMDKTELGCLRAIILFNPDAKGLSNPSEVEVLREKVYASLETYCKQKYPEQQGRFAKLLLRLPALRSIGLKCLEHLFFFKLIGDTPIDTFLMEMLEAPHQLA

Read-out in test [2]: E-selectin (Homo sapiens) (UniProt P16581)
In words: BSK_3C_Eselectin: BioMAP Diversity Plus: 3C Assay for Eselectin Biomarker Activity (AID 2283015).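 Also: cell surface E-selectin protein quantified by ELISA 24 h after dosing.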 To be noted: primary human endothelial cells (HUVEC); actives raise or lower the signal. Summed up: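 Endpoint derived by bidirectional fitting against DMSO vehicle; signal is ELISA-detected E-selectin from primary HUVEC at 24 h post-dosing, with parallel SRB staining (0.1% SRB, 560 nm) flagging cytotoxicity.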

Read-out in test [3]: Interleukin-1 alpha (IL1a), IL1A (gene 3552)
In words: BSK_BE3C_IL1a: BioMAP Diversity Plus: BE3C Assay for Interleukin-1 alpha (IL1a) Biomarker Activity (AID 2283016). To be noted: primary human bronchial epithelial cells; actives raise or lower the signal. Summed up:
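BE3C primary human bronchial epithelium; cpd 24 h; IL-1a by ELISA; bidirectional fit vs DMSO; parallel SRB (0.1% SRB, 10% TCA fix, 560 nm) for cytotoxicity.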

Read-out in test [4]: Monocyte Chemoattractant Protein-1 (MCP1), CCL2 (gene 6347)
In words: BSK_3C_MCP1: BioMAP Diversity Plus: 3C Assay for Monocyte Chemoattractant Protein-1 (MCP1) Biomarker Activity (AID 2283017). To be noted: primary human endothelial cells (HUVEC); actives raise or lower the signal. In short, it runs like this: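 Using human vascular primary endothelium, researchers measured MCP-1 by ELISA 24 h after treatment, with DMSO serving as negative control for bidirectional fitting.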

Read-out in test [5]: Monocyte Chemoattractant Protein-1 (MCP1), CCL2 (gene 6347)
The test can be described thus: BSK_4H_MCP1: BioMAP Diversity Plus: 4H Assay for Monocyte Chemoattractant Protein-1 (MCP1) Biomarker Activity (AID 2283018). To be noted: primary human endothelial cells (HUVEC); actives raise or lower the signal. Summed up:
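ELISA read-out of MCP-1 from human vascular endothelial primary cells taken at 24 hours after compound exposure. Activity was fitted in both directions relative to DMSO, which served as negative control.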

Read-out in test [6]: Human Leukocyte Antigen - DR isotype (HLADR), HLA-DRA (gene 3122)
The test can be described thus: BSK_3C_HLADR: BioMAP Diversity Plus: 3C Assay for Human Leukocyte Antigen - DR isotype (HLADR) Biomarker Activity (AID 2283019).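 As to outcome: ELISA of cell-surface HLA-DR on HUVEC 24 h after dosing.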 To be noted: primary human endothelial cells (HUVEC); actives raise or lower the signal. Summed up:
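Compound added to primary HUVEC cultures, 24 h incubation, then HLA-DR determined by ELISA; endpoint derived by bidirectional fitting relative to DMSO negative control.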

Read-out in test [7]: Interleukin-8 (IL8), CXCL8 (gene 3576)
In words: BSK_3C_IL8: BioMAP Diversity Plus: 3C Assay for Interleukin-8 (IL8) Biomarker Activity (AID 2283020). To be noted: primary human endothelial cells (HUVEC); actives raise or lower the signal. In short, it runs like this:
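ELISA read-out of IL-8 from human umbilical vein endothelium, measured 24 h after chemical dosing. Activity is expressed relative to DMSO negative control, with both increases and decreases fitted.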

Read-out in test [8]: Monokine induced gamma interferon (MIG), CXCL9 (gene 4283)
The test can be described thus: BSK_3C_MIG: BioMAP Diversity Plus: 3C Assay for Monokine induced gamma interferon (MIG) Biomarker Activity (AID 2283021). To be noted: primary human endothelial cells (HUVEC); actives raise or lower the signal. In short, it runs like this:
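Read-out is ELISA detection of MIG on human umbilical vein endothelial cells, taken 24 h after dosing. Gain or loss of signal was scored relative to DMSO controls using bidirectional curve fitting.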

Test [9] concerns the target human Vitamin D Receptor (VDR), VDR (gene 7421) (UniProt P11473). In words: ATG_VDR_TRANS: Attagene TRANS-FACTORIAL HepG2 Assay for human Vitamin D Receptor (VDR) (AID 2283022; active = hit-call score of the fitted dose curve at least 0.9, where 1 is the maximum). Summed up: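 Multiplexed TRANS reporter in HepG2; 24 h treatment; reporter mRNA by RT-PCR plus capillary electrophoresis; upregulation scored relative to DMSO.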
Test [10] is described as follows: BSK_3C_SRB: Viability Assessment in the BioMAP Diversity Plus: 3C Assay (AID 2283023).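 Also: fitted both ways against DMSO so a hit may be signal rise or drop.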 To be noted: primary human endothelial cells (HUVEC). In short, it runs like this: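 Overt cytotoxicity is gauged in parallel confluent HUVEC cultures by SRB total-protein staining at the time of biomarker measurement, 24 h after dosing. Gain or loss of signal is fitted versus DMSO.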

Read-out in test [11]: Matrix Metallopeptidase 1 (MMP1), MMP1 (gene 4312)
The test can be described thus: BSK_BE3C_MMP1: BioMAP Diversity Plus: BE3C Assay for Matrix Metallopeptidase 1 (MMP1) Biomarker Activity (AID 2283024). To be noted: primary human bronchial epithelial cells; actives raise or lower the signal. Summed up: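 Human bronchial epithelial cells (BE3C system) exposed to compound for 24 h; MMP1 then quantified by ELISA. Activity was fitted in both directions relative to DMSO.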

The nature of test [12]: BSK_3C_Vis: BioMAP Diversity Plus: 3C Assay for Morphology Visualization (AID 2283025).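 Also: fitted both ways so gain or loss versus DMSO counts.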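 As to AC50: light microscopy image of cell morphology used as background control.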 To be noted: primary human endothelial cells (HUVEC). In short, it runs like this:
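Chemicals were added to primary human umbilical vein endothelium, cells were incubated 24 h, and morphology was then visualized by light microscopy. Gain or loss of signal was fitted bidirectionally relative to DMSO.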

Read-out in test [13]: Pselectin, SELP (gene 6403)
In words: BSK_4H_Pselectin: BioMAP Diversity Plus: 4H Assay for Pselectin Biomarker Activity (AID 2283026). To be noted: primary human endothelial cells (HUVEC); actives raise or lower the signal. Summed up: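 ELISA read-out of P-selectin on human umbilical vein endothelium after 24 h of dosing. Values derive from bidirectional fitting relative to DMSO. Parallel SRB protein staining flagged overt cytotoxicity.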

Test [14] can be described thus: BSK_4H_SRB: Viability Assessment in the BioMAP Diversity Plus: 4H Assay (AID 2283027).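 Also: cells exposed to compound for 24 h before staining.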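 As to AC50: curves fitted both ways versus DMSO so AC50 may be loss or gain.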 To be noted: primary human endothelial cells (HUVEC). Summed up:
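Absorbance at 560 nm of SRB-stained total protein served as the viability read-out in confluent primary human umbilical vein endothelium 24 h after chemical treatment. Curves were fitted bidirectionally against DMSO as negative control.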

Test [15] can be described thus: BSK_BE3C_SRB: Viability Assessment in the BioMAP Diversity Plus: BE3C Assay (AID 2283028).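 As to AC50: fitted both ways so AC50 may mark signal gain or loss versus DMSO.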 To be noted: primary human bronchial epithelial cells. Summed up:
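SRB total-protein staining (0.1%, after TCA fixation) of chemically dosed human bronchial epithelial primary cells at 24 h; DMSO serves as the negative control for bidirectional curve fitting.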

Read-out in test [16]: Vascular endothelial growth factor receptor 2 (Homo sapiens) (UniProt P35968)
In words: BSK_4H_VEGFRII: BioMAP Diversity Plus: 4H Assay for Vascular endothelial growth factor receptor 2 (VEGFR2) Biomarker Activity (AID 2283031). To be noted: primary human endothelial cells (HUVEC); actives raise or lower the signal. Summed up: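 In this multiplexed HUVEC system, biomarker ELISA was performed after 24 h chemical exposure. Parallel SRB staining (TCA fixation, 560 nm) tracked cytotoxicity; DMSO served as baseline.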

In test [17] the target is human Thyroid Receptor alpha (THRa1), THRA (gene 7067) (UniProt P10827). The test can be described thus: ATG_THRa1_TRANS: Attagene TRANS-FACTORIAL HepG2 Assay for human Thyroid Receptor alpha (THRa1) (AID 2283014; active = hit-call score of the fitted dose curve at least 0.9, where 1 is the maximum). In short, it runs like this:
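Measured here is mRNA from a GAL4-UAS reporter in transfected HepG2 cells carrying a Gal4-fused receptor, 24 h post-dose. DMSO served as negative control and baseline.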

Read-out in test [18]: Urokinase-type plasminogen activator receptor (uPAR), PLAUR (gene 5329)
The test can be described thus: BSK_4H_uPAR: BioMAP Diversity Plus: 4H Assay for Urokinase-type plasminogen activator receptor (uPAR) Biomarker Activity (AID 2283030). To be noted: primary human endothelial cells (HUVEC); actives raise or lower the signal. In short, it runs like this:
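Endpoint derived via bidirectional curve fitting against DMSO baseline; readout was ELISA detection of uPAR on umbilical vein endothelial cells at 24 h post-treatment, with SRB-stained parallel cultures assessing cytotoxicity.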

Read-out in test [19]: Thrombomodulin, THBD (gene 7056)
The test can be described thus: BSK_3C_Thrombomodulin: BioMAP Diversity Plus: 3C Assay for Thrombomodulin Biomarker Activity (AID 2283029). To be noted: primary human endothelial cells (HUVEC); actives raise or lower the signal. In short, it runs like this: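 Read-out is ELISA of thrombomodulin on human umbilical vein endothelium 24 h after chemical dosing. Gain or loss of signal is scored relative to DMSO. Overt cytotoxicity is checked in parallel cultures by sulforhodamine B staining.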

Chain of E-selectin (Homo sapiens) (P16581 whole entry, looked up): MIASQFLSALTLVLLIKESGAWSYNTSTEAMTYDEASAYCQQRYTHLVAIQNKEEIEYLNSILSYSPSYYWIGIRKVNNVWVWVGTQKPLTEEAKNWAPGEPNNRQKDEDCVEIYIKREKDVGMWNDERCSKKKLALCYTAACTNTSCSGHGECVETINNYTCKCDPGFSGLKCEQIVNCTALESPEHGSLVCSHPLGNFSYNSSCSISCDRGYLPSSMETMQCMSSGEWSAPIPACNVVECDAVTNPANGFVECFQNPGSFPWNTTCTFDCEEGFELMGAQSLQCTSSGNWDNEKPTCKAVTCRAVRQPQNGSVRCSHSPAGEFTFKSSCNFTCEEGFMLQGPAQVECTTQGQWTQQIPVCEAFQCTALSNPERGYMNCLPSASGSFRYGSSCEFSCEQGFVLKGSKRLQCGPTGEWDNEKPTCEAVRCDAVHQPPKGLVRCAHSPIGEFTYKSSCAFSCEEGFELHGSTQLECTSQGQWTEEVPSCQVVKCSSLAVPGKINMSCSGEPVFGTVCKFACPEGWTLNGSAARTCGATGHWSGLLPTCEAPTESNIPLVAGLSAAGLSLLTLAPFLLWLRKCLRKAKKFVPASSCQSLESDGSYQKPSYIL
Chain of human Vitamin D Receptor (VDR), VDR (gene 7421) (P11473 whole entry, looked up): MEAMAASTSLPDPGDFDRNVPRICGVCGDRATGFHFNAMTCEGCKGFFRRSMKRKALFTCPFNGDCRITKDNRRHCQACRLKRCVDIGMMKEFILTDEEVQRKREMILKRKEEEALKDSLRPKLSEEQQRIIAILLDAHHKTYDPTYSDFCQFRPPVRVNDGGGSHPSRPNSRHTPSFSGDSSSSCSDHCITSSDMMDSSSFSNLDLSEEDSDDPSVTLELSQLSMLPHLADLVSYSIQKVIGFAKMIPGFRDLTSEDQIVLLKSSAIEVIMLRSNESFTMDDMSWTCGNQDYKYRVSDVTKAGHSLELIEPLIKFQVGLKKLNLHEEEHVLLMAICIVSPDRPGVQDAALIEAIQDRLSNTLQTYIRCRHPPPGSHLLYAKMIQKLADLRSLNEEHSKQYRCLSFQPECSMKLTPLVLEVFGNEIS
Chain of human Thyroid Receptor alpha (THRa1), THRA (gene 7067) (P10827 whole entry, looked up, the tested form may be a part): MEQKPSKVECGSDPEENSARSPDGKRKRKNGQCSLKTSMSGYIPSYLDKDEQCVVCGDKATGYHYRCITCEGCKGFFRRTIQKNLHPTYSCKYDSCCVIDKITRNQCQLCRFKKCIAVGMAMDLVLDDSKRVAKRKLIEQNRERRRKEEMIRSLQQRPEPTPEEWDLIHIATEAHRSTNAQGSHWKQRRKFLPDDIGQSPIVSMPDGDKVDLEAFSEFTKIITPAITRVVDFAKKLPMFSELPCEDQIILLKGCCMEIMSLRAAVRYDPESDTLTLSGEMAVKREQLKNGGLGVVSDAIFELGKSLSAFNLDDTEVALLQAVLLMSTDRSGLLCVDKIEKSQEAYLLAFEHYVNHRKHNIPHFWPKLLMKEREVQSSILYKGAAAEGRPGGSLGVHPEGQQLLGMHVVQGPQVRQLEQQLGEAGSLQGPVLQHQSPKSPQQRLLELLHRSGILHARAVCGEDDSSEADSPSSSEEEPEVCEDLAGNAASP

For `CN(C)c1ccc(C(=O)c2ccc(N(C)C)cc2)cc1`, the result in [1], in test [2], in test [3], in [5], in test [8] and in test [9] was inactive. For the same compound, the result in test [11], in test [13], in test [15] and in test [16] was inactive. The AC50 in test [4] was 2.3 µM (active); in test [6], 20 µM (active); in test [7], 2.55 µM (active); in test [10], 3.55 µM (active); in test [12], 5.81 µM (active); in [14] it was 1.56 µM (active).

Turning to `OCCCBr`, the outcome in test [1], in [17], in [2], in [3], in [4] and in test [5] was inactive. Further, the result in test [6], in test [7], in test [8], in [9], in test [10] and in test [12] was inactive. Also, the result in test [13], in test [14], in test [15], in test [18] and in test [16] was inactive.

Regarding `[O-][Cl+]O`, the compound was called inactive in test [1], in test [17], in [2], in test [3], in [4] and in [5]. In addition, the outcome in test [6], in test [7], in test [8], in test [10], in test [11] and in test [12] was inactive. The result in test [13], in [14], in test [15], in [19] and in test [18] was inactive.

For the compound `CCOC(=O)[C@]1(c2ccccc2)Oc2ccccc2[C@@H]1N`, the call in test [17], in [2], in test [3], in [5], in test [8] and in test [9] was inactive. The result in test [11], in [13], in test [14], in test [15], in test [19] and in test [16] was inactive. The AC50 in test [4] is 13.4 µM (active); in test [6], 27.6 µM (active); in [7] it was 20 µM (active); in [10] it was 24.7 µM (active); in test [12], 39 µM (active); in test [18] it was 10.3 µM (active).

Consider `c1ccc(C2CO2)cc1` (configuration not stated), for which the result in test [2], in test [3], in [4], in test [5], in [6] and in [7] was inactive. Also, the outcome in test [8], in test [10], in test [11], in test [12], in test [13] and in [14] was inactive. The result in test [15], in test [19] and in [16] was inactive.

For the compound `N#CC(Br)(Br)C(N)=O`, the AC50 in test [1] is 10 µM (active). Further, the compound was classed as inactive in test [17], in test [2], in [3], in test [4], in test [5] and in [6]. Further, the result in test [7], in test [8], in test [9], in test [10], in test [12] and in [13] was inactive. Moreover, the outcome in [14], in test [15], in [19] and in [16] was inactive.

Regarding `CN(C)[C@@H]1C(=O)C(C(N)=O)=C(O)[C@@]2(O)C(=O)C3=C(O)c4c(O)cccc4[C@@](C)(O)[C@H]3C[C@@H]12`, the result in test [17], in test [2], in [3], in [4], in [5] and in [6] was inactive. Besides, the result in test [7], in test [8], in test [10], in test [12], in test [13] and in test [14] was inactive. Moreover, the outcome in [15], in test [19], in test [18] and in test [16] was inactive.

Consider `O=C(N[C@H](c1ccccc1)[C@@H]1CN2CCC1CC2)c1c(Cl)ccc(C(F)(F)F)c1Cl`, for which the result in test [1], in [2], in [5], in [6], in test [8] and in test [9] was inactive. The outcome in test [13], in test [14] and in [16] was inactive. Besides, the AC50 in test [3] is 44.5 µM (active); in test [4], 14.3 µM (active); in test [7], 19 µM (active); in [10], 29.7 µM (active); in test [12], 14.5 µM (active); in [15] it was 27.4 µM (active). Moreover, the AC50 in test [19] was 29.7 µM (active).

As a reminder, the AC50 is the concentration giving half of the maximal activity seen.
